Assay outcomes: PubChem BioAssay, National Center for Advancing Translational Sciences (NCATS)
Rows were chosen to be rich in hits. Some 9.3% of all compounds tested hit in one or more screens of this group.
ELG1 genotox – qHTS screen for small molecules that induce genotoxicity in human embryonic kidney (HEK293T) cells expressing luciferase-tagged ELG1; actives 1.3% (n = 330,000); Potency, µM (titrated, usually from 46 µM), actives largely listed as activators; AID 504466, 2011; HEK293T ELG1-luciferase reporter, luminescence, 16 h; note: nearly all actives have a fitted effect of over 60% in size
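Step 1: seed 2,000 HEK293T ELG1-luciferase cells per well. Step 2: add compound or DMSO, incubate 16 hr at 37 °C. Step 3: ONE-Glo, 30 min at room temperature, read luminescence.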
FLuc counter – qHTS profiling assay for firefly luciferase inhibitor/activator using purifed enzyme and Km concentrations of substrates (counterscreen for miR-21 project); Luciferin 4-monooxygenase (Photinus pyralis), P08659; purified FLuc, Km substrates, luminescence inhibition; Potency, µM (series often up to 57.5 µM), usual class: inhibitors; actives 6.9% (n = 360,000); AID 588342, 2011; note: nearly all actives have a fitted effect of over 55% in size
Target sequence (P08659 whole entry, looked up): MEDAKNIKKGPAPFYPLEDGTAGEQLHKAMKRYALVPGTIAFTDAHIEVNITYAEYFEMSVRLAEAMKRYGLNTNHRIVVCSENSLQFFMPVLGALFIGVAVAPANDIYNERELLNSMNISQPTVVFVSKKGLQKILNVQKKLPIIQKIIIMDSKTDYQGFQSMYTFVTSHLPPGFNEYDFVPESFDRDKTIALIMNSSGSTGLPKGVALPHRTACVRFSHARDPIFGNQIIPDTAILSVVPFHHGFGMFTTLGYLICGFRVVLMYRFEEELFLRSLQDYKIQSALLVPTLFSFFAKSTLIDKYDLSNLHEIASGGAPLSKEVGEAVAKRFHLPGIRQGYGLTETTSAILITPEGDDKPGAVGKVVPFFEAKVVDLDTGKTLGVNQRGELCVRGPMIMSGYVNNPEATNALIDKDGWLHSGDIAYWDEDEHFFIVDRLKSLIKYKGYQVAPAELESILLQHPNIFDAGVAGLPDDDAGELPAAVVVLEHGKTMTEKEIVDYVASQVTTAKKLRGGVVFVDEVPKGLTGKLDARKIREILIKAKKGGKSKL
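Biochemical qHTS of compounds, final roughly 60 µM downward over six points, against 10 nM purified firefly luciferase using Km concentrations of substrates (10 uM D-luciferin, 10 uM ATP) in Tris acetate pH 7.5 buffer; luminescence output.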
SMN2 splice up – qHTS Assay for Enhancers of SMN2 Splice Variant Expression. HEK293 SMN2-luciferase splicing reporter, luminescence, 30-36 h. Potency, µM (highest dose often 46.1 µM), most hits filed as activators. actives 2.8% (n = 210,000). AID 1458, 2008; note: nearly all actives have a fitted effect of over 55% in size
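HEK293 cells carry an SMN2 minigene-luciferase reporter in which exon 7 inclusion puts luciferase in frame. Cells were seeded at 2000 cells/well, attached for 10-12 hours, then exposed to compounds for 30-36 hours at 37C before ONE-Glo luminescence.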
NPC1 promoter act – qHTS Assay for NPC1 Promoter Activators; Huh7 NPC1 promoter luciferase reporter, 24 h; Potency, µM (series often up to 9.22 µM), usual class: activators; actives 2.4% (n = 320,000); AID 485313, 2010; note: nearly all actives have a fitted effect of over 60% in size
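In 1536-well qHTS, Huh7 cells harboring an NPC1 promoter–luciferase construct received compound for 24 h; activation was quantified by luminescence following luciferase reagent addition.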
ELG1 repair inh – qHTS screen for small molecules that inhibit ELG1-dependent DNA repair in human embryonic kidney (HEK293T) cells expressing luciferase-tagged ELG1. HEK293T ELG1-luciferase reporter, luminescence, 16 h; DNA damage induced by 5-fluorouridine. Potency, µM (top dose mostly 46.1 µM), actives largely listed as inhibitors. actives 2.3% (n = 330,000). AID 504467, 2011; note: nearly all actives have a fitted effect of over 55% in size
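Quantitative HTS, concentration-response format. 2,000 cells/well co-treated with 5-fluorouridine and compound, 16 hr in 5% CO2 at 37 °C; ONE-Glo luminescence read after 30 min.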
Rab9 prom act – qHTS Assay for Rab9 Promoter Activators; Huh7 Rab9 promoter-luciferase reporter, luminescence, 24 h; Potency, µM (series often up to 9.22 µM), usual class: activators; actives 2.8% (n = 320,000); AID 485297, 2010; note: nearly all actives have a fitted effect of over 60% in size
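Using Huh7 cells stably transfected with Rab9 promoter–luciferase, compounds were incubated 24 h at 37 °C, 5% CO2; luciferase luminescence was read 10 min after reagent addition.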
Hits are given with their value; - = inactive; ? = inconclusive; . = no result shown; [ ] = dose if it differs, or a comment. Calls come from the whole dose curve; as a rule, active = well fitted curve in the direction sought with a large enough effect; inconclusive = small, poorly fitted or top-dose-only effect, or another doubt; inactive = no such curve, though single readings can be large; an effect the other way counts as inactive or inconclusive.

SMILES | ELG1 genotox | FLuc counter | SMN2 splice up | NPC1 promoter act | ELG1 repair inh | Rab9 prom act
CCCCn1c(N)c(N(C)C(=O)C2CCCC2)c(=O)[nH]c1=O | - | - | . | - | - | -
Cc1cccc(C(=O)NCC(=O)N2CCN(c3ccccn3)CC2)c1 | - | . | . | . | - | .
O=C(Nc1ccncc1)c1sc2ccccc2c1Cl | - | ? | ? | ? | - | ?
Cc1nnc(SCC(=O)Nc2ccccc2)c2ccccc12 | - | 16.9µM | . | - | - | -
O=c1c2cnn(-c3ccccc3)c2nc(-c2ccco2)n1-c1ccccc1 | - | - | . | - | 6.31µM | -[1.84 µM]
C=C(N(C)C)[C@]1(C)C[C@H]1[C@H](NC(=O)CNC(=O)OCc1ccccc1)c1ccccc1 | . | . | - | . | . | .
c1ccc(CN2CCOCC2)cc1 | - | - | - | - | - | -
CC(OC(=O)CN1C(=O)NC2(CCCCC2C)C1=O)c1ccccc1 (centres undefined) | - | - | . | - | - | -
c1ccc(-c2csc(N3CCN(c4ccccn4)CC3)n2)cc1 | - | 11µM | - | ? | ? | ?
CC(OC(=O)c1ccco1)C(=O)Nc1ccc(C(F)(F)F)cc1 (centres undefined) | - | - | . | - | - | -
N/C(CC(=O)Nc1ccc(F)cc1F)=N\OC(=O)c1cccs1 | - | - | . | - | - | -
NC(=O)c1ccsc1NC(=O)CSc1ccccc1F | 10µM | 21.3µM | ? | ? | ? | ?
O=c1[nH]c(-c2cccnc2)nc2sc(-c3ccccc3)cc12 | ? | 4.8µM | - | - | ? | -
CC(=O)NC1=NC(=O)/C(=C/c2cc(C)n(-c3ccc(NC(C)=O)cc3)c2C)S1 | - | 5.36µM | - | ? | ? | ?
COc1ccc2nc(NC(=O)c3ccc(F)cc3)sc2c1 | ? | 0.85µM | . | 2.5µM | ? | 1.4µM
Cc1ccc(-c2noc(C3CCCN(C(=O)c4ccccc4)C3)n2)o1 (centres undefined) | 9.2µM | 19µM | ? | ? | ? | ?
O=C(O)c1cc(-c2ccccc2)nc2nc(N3CCCCC3)sc12 | - | 17µM | - | - | - | -
O=C(c1ccccc1)N1CCSc2sccc2C1=O | - | 24µM | - | ? | ? | ?
Cc1cc(NC(=O)c2cnn3c(C(F)F)cc(-c4ccccc4)nc23)no1 | - | - | - | - | 8.2µM | -
CCOc1ccc(OCC)c(NC(=O)C2CCCN(S(=O)(=O)c3ccc4c(c3)oc(=O)n4C)C2)c1 (centres undefined) | . | - | - | . | . | .
Cc1cc(=O)[nH]c(SCC(=O)Nc2nc(-c3ccccc3)cs2)n1 | - | - | - | - | ? | -
Cc1cc(/C=C2\SC(=S)NC2=O)c(C)n1C | - | 26.9µM | - | - | - | -
Cc1cc(C)cc(NC(=S)/C(=C(\[O-])c2ccc(Cl)cc2Cl)[n+]2ccccc2)c1 | - | - | - | - | - | -
COc1cc(-c2cc(=O)c3ccccc3o2)ccc1O | 15µM | ? | ? | - | ? | ?
COc1ccc(NC(=O)CSc2n[nH]c(-c3ccccc3)n2)cc1S(N)(=O)=O | - | 12µM | . | - | - | -
SMILES | ELG1 genotox | FLuc counter | SMN2 splice up | NPC1 promoter act | ELG1 repair inh | Rab9 prom act
O=C(Nc1cccc2ccccc12)/C(Cl)=C/c1ccccc1 | - | 12µM | - | - | ? | -
O=C(O)c1ccccc1C(=O)Nc1ccc(Oc2cccc3ccccc23)cc1 | - | 23.9µM | - | - | - | -
CC(C)=C1SC(N2CCN(Cc3ccccc3)CC2)=NC1=O | - | - | - | - | - | -
COc1cc(/C=N/Nc2ccnc(=O)[nH]2)ccc1O | - | ? | . | - | ? | -
CCN(CC)c1ccc(NC(=S)NC(=O)c2cccs2)cc1 | - | 15µM | . | ? | ? | 0.56µM
CCOC(=O)N1CCN(C(=O)COC(=O)CSc2ccc([N+](=O)[O-])cc2)CC1 | - | - | . | - | - | -
CC(/C=C1\SC(=S)N(CC(=O)N2CCN(c3ccccc3)CC2)C1=O)=C\c1ccccc1 | - | - | -[1.84 µM] | - | - | -
Cn1ncc2c(N3CCC(Cc4ccccc4)CC3)ncnc21 | - | - | - | - | ? | -
CCCCN(CC)CCNC(=O)c1cc2c(=O)oc3ccc(C)cc3c2s1 | . | - | - | . | . | .
NCCCCCNC(=O)c1nc[nH]c1C(=O)NCC(=O)OCc1ccccc1 | - | . | . | . | - | .
O=C(CSCCO)Nc1ccc(C2CCCCC2)cc1 | ? | 12µM | - | - | ? | -
Cc1c(NC(=O)c2ccc(C(C)(C)C)cc2)cccc1[N+](=O)[O-] | - | 13.5µM | 15.8µM | ? | - | ?
Cc1nc(N)sc1C(=O)N/N=C/c1c[nH]c2ccccc12 | 8.2µM | 19µM | - | - | ? | -
CCSc1nccc(-c2nn(-c3ccc(C)cc3)ccc2=O)n1 | - | - | - | - | 10µM | -
CC1CCN(C(=O)COC(=O)CNC(=O)C23CC4CC(CC(C4)C2)C3)CC1 | - | - | . | - | - | -
Cc1nc(N2CCN(Cc3ccccc3)CC2)c(C#N)c2c1COC(C)(C)C2 | - | - | - | - | 7.3µM | -
Cn1nc(C(F)(F)F)c(C#N)c1N1CCN(c2ccccn2)CC1 | - | - | - | - | ? | -
N#C/C(=C/c1ccc(N2CCCCC2)o1)C(=O)Nc1ccc(Cl)cc1 | 2.3µM | 0.6µM | 3.2µM | 2µM | ? | 2.2µM
Cc1ccsc1/C=N/N=C1\C(=O)Nc2ccccc21 | - | ? | - | ? | ? | -
CC(=O)c1c(C)[nH]c(C(=O)Nc2ccc(Cl)cc2F)c1C | ? | 9.53µM | . | 1.78µM | ? | 2.82µM
COC(=O)c1cc2oc(C)cc2n1Cc1cccc(Cl)c1 | . | - | - | . | . | .
CCCCC(=O)NC(=S)Nc1cc(C(=O)O)ccc1OC | - | - | - | - | - | -
Cn1c(O)c(N=NC(=O)CNC(=O)c2ccccc2)c2ccccc21 | - | - | . | - | - | -
CCCCn1c(SCc2c(C)noc2C)nc2cc(S(N)(=O)=O)ccc21 | 18µM | - | ? | - | ? | -
CC1CC(C)CN(C(=O)c2cc3c(s2)CCC3)C1 (centres undefined) | - | - | - | - | ? | -
